Experimental data taken from PubChem BioAssay AID1159580 (chemical genetic matrix, 2015).
Several values for one entry are separate records, joined by “and”; a condition that tells them apart may be missing. Identical values can stand only once. Among all 5,500 compounds or so, about 2,000 (36%) were called active. About 18% were inconclusive and are not listed. Cut-off read from the data, not from the text of the source: active = normalized growth mostly below about 0.91 (no sharp cut-off); inconclusive = no clear call, values can overlap the other calls; inactive = mostly above about 0.92. The list shows a part of the results.

Assay: chemical genetic growth profiling, strain panel (AID 1159580);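 note: tested at 20 µM; growth read once vehicle control cultures reached saturation at 30 °C; 1 = growth at the plate median or of vehicle wells; lower values mean less growth of the strain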
Details: S. cerevisiae deletion strains, growth OD

Measured: normalized growth

CNCCCN1c2ccccc2CCc2ccccc21
inactive: locus YAL013W, strain DEP1, active compounds read low 0.993 | locus YAL021C, strain ccr4, active compounds read low 1 | locus YAL026C, strain drs2, active compounds read low 0.985 | locus YAL030W, strain snc1, active compounds read low 1.03 | locus YAL040C, strain CLN3, active compounds read low 1 | locus YBL061C, strain skt5, active compounds read low 1.02 | locus YBR009C, strain hhf1, active compounds read low 0.972 | locus YBR021W, strain FUR4, active compounds read low 1 | locus YBR023C, strain chs3, active compounds read low 1.02 | locus YBR171W, strain sec66, active compounds read low 1.03 | locus YBR229C, strain ROT2, active compounds read low 1.01 | locus YBR231C, strain swc5, active compounds read low 1.02 | locus YBR279W, strain paf1, active compounds read low 0.996 | locus YCL011C, strain gbp2, active compounds read low 0.994 | locus YCL016C, strain dcc1, active compounds read low 0.988 | locus YCL029C, strain bik1, active compounds read low 1 | locus YCL061C, strain MRC1 (second series), active compounds read low 0.994 | locus YCL061C, strain MRC1, active compounds read low 1.04 | locus YCL069W, strain vba3, active compounds read low 1.02 | locus YCR088W, strain abp1, active compounds read low 1.02 | locus YDL005C, strain med2, active compounds read low 1.03 | locus YDL035C, strain GPR1, active compounds read low 1.02 | locus YDL040C, strain nat1, active compounds read low 1.02 | locus YDL074C, strain BRE1, active compounds read low 1 | locus YDL101C, strain DUN1, active compounds read low 1 | locus YDL134C, strain PPH21, active compounds read low 1.02 | locus YDL185W, strain tfp1, active compounds read low 1 | locus YDL192W, strain arf1, active compounds read low 0.997 | locus YDR001C, strain nth1, active compounds read low 1.02 | locus YDR069C, strain doa4, active compounds read low 1.05 | locus YDR101C, strain arx1, active compounds read low 1.01 | locus YDR137W, strain rgp1, active compounds read low 1.1 | locus YDR150W, strain NUM1, active compounds read low 1.01 | locus YDR159W, strain sac3, active compounds read low 0.987 | locus YDR162C, strain NBP2, active compounds read low 1.02 | locus YDR195W, strain ref2 1.07 | locus YDR297W, strain sur2, active compounds read low 1.03 | locus YDR318W, strain mcm21, active compounds read low 0.993 | locus YDR334W, strain swr1, active compounds read low 1.01 | locus YDR335W, strain msn5, active compounds read low 1.02 | locus YDR363W, strain ESC2, active compounds read low 0.997 | locus YDR388W, active compounds read low 0.992 | locus YDR392W, strain spt3, active compounds read low 0.91 | locus YDR502C, strain sam2, active compounds read low 1.01 | locus YEL003W, strain gim4, active compounds read low 1.02 | locus YEL037C, strain rad23, active compounds read low 1.01 | locus YEL061C, strain CIN8 (second series), active compounds read low 1.01 | locus YEL061C, strain CIN8, active compounds read low 1.01 | locus YER002W, strain NOP16, active compounds read low 0.983 | locus YER015W, strain faa2, active compounds read low 1.01 | locus YER016W, strain bim1, active compounds read low 0.991 | locus YER110C, active compounds read low 0.999 | locus YER111C, strain swi4, active compounds read low 1.01 | locus YER155C, strain BEM2 (second series), active compounds read low 1.05 | locus YER155C, strain BEM2, active compounds read low 1.01 | locus YER167W, strain BCK2, active compounds read low 1.01 | locus YFR010W, strain ubp6, active compounds read low 1.01 | locus YGL078C, strain dbp3, active compounds read low 0.994 | locus YGL086W, strain mad1, active compounds read low 0.991 | locus YGL167C, strain pmr1, active compounds read low 1.02 | locus YGL173C, strain kem1, active compounds read low 1.02 | locus YGL227W, strain vid30, active compounds read low 1.01 | locus YGL240W, strain doc1, active compounds read low 1.06 | locus YGL248W, strain PDE1, active compounds read low 0.992 | locus YGL253W, strain hxk2, active compounds read low 0.996 | locus YGR135W, strain pre9, active compounds read low 0.986 | locus YGR252W, strain gcn5, active compounds read low 0.94 | locus YHR013C, strain ard1, active compounds read low 0.984 | locus YHR027C, strain rpn1, active compounds read low 0.999 | locus YHR030C, strain SLT2, active compounds read low 1.01 and 1.02 | locus YHR079C, strain IRE1 (second series), active compounds read low 1 | locus YHR079C, strain IRE1, active compounds read low 1.01 | locus YHR094C, strain hxt1, active compounds read low 0.995 | locus YHR129C, strain ARP1, active compounds read low 1.01 | locus YHR142W, strain chs7, active compounds read low 0.993 | locus YHR200W, strain rpn10, active compounds read low 1.01 | locus YIL066C, strain RNR3, active compounds read low 1.01 | locus YIL073C, strain SPO22, active compounds read low 0.964 | locus YIL125W, strain kgd1, active compounds read low 1 | locus YIR030C, strain dcg1, active compounds read low 0.999 | locus YJL092W, strain hpr5, active compounds read low 1.01 | locus YJL095W, strain BCK1 (second series), active compounds read low 1.01 | locus YJL095W, strain BCK1, active compounds read low 0.979 and 1.02 | locus YJL115W, strain asf1, active compounds read low 0.999 | locus YJL129C, strain trk1, active compounds read low 1.04 | locus YJL134W, strain LCB3, active compounds read low 1 | locus YJL154C, strain vps35, active compounds read low 1.01 | locus YJL164C, strain tpk1, active compounds read low 0.984 | locus YJL166W, strain qcr8, active compounds read low 1.06 | locus YJL168C, strain set2, active compounds read low 1 | locus YJL187C, strain SWE1 (second series), active compounds read low 0.998 | locus YJR043C, strain POL32, active compounds read low 1.01 | locus YJR066W, strain TOR1, active compounds read low 0.98 | locus YJR075W, strain HOC1, active compounds read low 0.968
